Several values for one entry are separate records, joined by “and”; a condition that tells them apart may be missing. Equal entries are not always repeated. Results filed as inconclusive are left out. A number with no mark means an inactive call. Activity calls are given as the source filed them. Calls come from the whole dose curve; as a rule, active = well fitted curve in the direction sought with a large enough effect; inconclusive = small, poorly fitted or top-dose-only effect, or another doubt; inactive = no such curve, though single readings can be large; an effect the other way counts as inactive or inconclusive.

Assay [1] can be described thus: Viability qHTS for spleen associated tyrosine kinase inhibitor (SYKi) naive MV4-11 cells (AID 1963823). Note: nearly all actives have a fitted effect of over 40% in size. Note: potency is the fitted concentration of half-maximal effect. Summed up: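 In this viability screen, compounds acted on SYK inhibitor naive MV4-11 cells for three days (72 hr, 37 C). Remaining viable cells were measured by CellTiter-Glo luminescence following a 10 min room-temperature development.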
Assay [2] can be described thus: Cellular viability qHTS for adrenocortical cancer (ACC) cell line SW-13 (AID 1963989).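 For activity (max response): cells grown in serum-free medium with ITS supplement; % is set by controls: 0 for no effect and ±100 for the full control effect.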 Note: nearly all actives have a fitted effect of over 65% in size. Note: potency is the fitted concentration of half-maximal effect. The note with it: SW-13 ACC cells viability, CellTiter-Glo, 48 h; activity (max response): hits give low values. Summed up: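 SW-13 cells in ITS-supplemented serum-free DMEM were plated overnight, then exposed for 48 h at 37C to compound titrations (up to 46 uM final). Viability was read by CellTiter-Glo luminescence; four-parameter logistic fits gave IC50 and efficacy.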

A short description of assay [3]: Cellular viability qHTS for adrenocortical cancer (ACC) cell line NCI-H295R (AID 1963990). Note: nearly all actives have a fitted effect of over 60% in size. Note: potency is the fitted concentration of half-maximal effect. Summed up:
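Luminescent ATP read-out (CellTiter-Glo, 20 min RT) after 48 h drug exposure of NCI-H295R cells; a titration up to 46 uM final. Data normalized to doxorubicin (100% inhibition) and DMSO (0%); 4-parameter fit gives IC50, max response.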
Background: In qHTS, concentration-response curves come from the screen itself.

Assay [4] in a line: Viability qHTS for spleen associated tyrosine kinase inhibitor (SYKi) drug resistant MV4-11 cells (AID 1963824). Note: nearly all actives have a fitted effect of over 35% in size. Note: potency is the fitted concentration of half-maximal effect. Summed up: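 CellTiter-Glo luminescence, read 10 min after reagent addition, reports viability after a 72 hr compound exposure. Cells are an MV4-11 line made resistant to SYK inhibition, seeded at 500 per well onto compound-containing plates.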
The nature of assay [5]: Quantitative highthroughput screen to assess conditional lethalithy of NOMO1 cells grown in RPMI1640 with dialyzed fetal bovine serum (RPMI+ds) (AID 1963877).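 Note: series mostly up to about 46 µM; 100% = DMSO control wells and 0% = empty wells; nearly all actives have a fitted effect of over 30% in size.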 Summed up: (§1)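 Each medium arm—HPLM with 10% dialyzed FBS, or RPMI1640 with 5 mM glucose and 10% untreated or dialyzed FBS—was screened against an 11-point, 3-fold compound titration for 48 h at 37 °C, with CellTiter-Glo luminescence as endpoint.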

Assay [6] is described as follows: Quantitative highthroughput screen to assess conditional lethalithy of NOMO1 cells grown in Human Plasma-Like Medium with dialyzed fetal bovine serum (HPLM+ds) (AID 1963878).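 Note: 100% = DMSO wells and 0% = empty wells on each plate; nearly all actives have a fitted effect of over 35% in size.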 Summed up: as §1
Assay [7] in a line: Quantitative highthroughput screen to assess conditional lethalithy of P12 Ichikawa cells grown in Human Plasma-Like Medium with dialyzed fetal bovine serum (HPLM+ds) (AID 1963879). Note: series mostly up to about 46 µM; nearly all actives have a fitted effect of over 35% in size. The settings on record: Potency: viability. Summed up:
as §1

A short description of assay [8]: Quantitative highthroughput screen to assess conditional lethalithy of NOMO1 cells grown in RPMI1640 with untreated serum (RPMI+s) (AID 1963876).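 Note: 100% = DMSO wells and 0% = empty wells without cells; nearly all actives have a fitted effect of over 35% in size.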 Summed up: as §1
Assay [9] can be described thus: Quantitative highthroughput screen to assess conditional lethalithy of P12 Ichikawa cells grown in RPMI1640 with dialyzed fetal bovine serum (RPMI+ds) (AID 1963880). The note with it: Potency: P12-Ichikawa viability. Summed up: as §1
The nature of assay [10]: Quantitative highthroughput screen to assess conditional lethalithy of SEM cells grown in Human Plasma-Like Medium with dialyzed fetal bovine serum (HPLM+ds) (AID 1963882). Summed up: as §1
Assay [11] is described as follows: Quantitative highthroughput screen to assess conditional lethalithy of SEM cells grown in RPMI1640 with dialyzed fetal bovine serum (RPMI+ds) (AID 1963884). Summed up:
as §1

Turning to `CCCC(C)C1(CC)C(=O)N=C(S)NC1=O` (stereo not drawn), the Potency entry in [1] and in [3] was “inactive” throughout. For the same molecule, the activity (max response) in assay [2] was -0.902%.

With `CN(C(=O)CN1C(=O)COc2cc(Cl)c(Cl)cc21)[C@@H](CN1CCCC1)c1ccc(-c2cccc(C(N)=O)c2)cc1`, the Potency in assay [4] is 8.2 µM (active).

Consider `Cc1nc2ccccc2c(=O)n1-c1ccccc1Cl`, for which the Potency entry in assay [1] and in assay [3] was “inactive” in each case. In addition, the activity (max response) in [2] was -17.2%.

In the case of `C=C1[C@@H](O)[C@]2(O)OC[C@]34C2[C@]2(C)C(C[C@H]3OC(=O)[C@H](O)[C@@]14O)C(C)=CC(=O)[C@H]2O` (stereo partly drawn), in assay [4], the Potency is 3.17 µM (active).

As for `CC1=C2[C@H]3OC(=O)[C@@H](C)[C@@H]3CC[C@@]2(C)C=CC1=O`, the Potency entry in assay [1] and in assay [3] was “inactive” throughout. Moreover, in assay [2], the activity (max response) was -9.75%.

`CC1=CC2/C=C(\C)CCC(O)C(O)/C=C/C(=O)C23C(=O)NC(CC(C)C)C3C1C` (stereo not drawn): the Potency in assay [4] is 1.42 µM (active).

On to `C/C=C1/CN2CC[C@]34C(=Nc5ccc(OC)cc53)C2C[C@@H]1C4(CO)C(=O)OC` (stereo partly drawn), for which the Potency result in assay [4] was “inactive”.

As for `CN1CCC(N(Cc2ccccc2)c2ccccc2)CC1`, the Potency result in assay [1] and in assay [3] was “inactive” in each case.

As for `CCCCCCCCCC(CC)c1ccc(S(=O)(=O)O)cc1` (stereo not drawn), the results for the Potency in assay [1], in [2] and in assay [3] were 7.7 µM (active), 31.6 µM (active) and 25.1 µM (active), respectively.

As to `C=C1[C@@H](C)C2[C@H](Cc3ccccc3)NC(=O)[C@@]23C(/C=C/C[C@H](C)C[C@@](C)(O)/C=C/[C@@H]3OC(C)=O)[C@@H]1O` (stereo partly drawn), the Potency in assay [4] is 0.92 µM (active).

`CC(=O)[C@H]1CC[C@H]2[C@@H]3CC[C@H]4C[C@](C)(O)CC[C@]4(C)[C@H]3CC[C@]12C`: the Potency entry in [1] and in assay [3] was “inactive” each time. Also, the activity (max response) in [2] was 7.79%.

For the molecule `COC1(C[S@@](=O)c2ccccc2)CCN(CCc2c[nH]c3ccc(F)cc23)CC1`, the Potency in assay [4] is 20.6 µM (active).

With `C=CCC1([C@H](C)CCC)C(=O)NC(=O)NC1=O`, the Potency entry in [1] and in [3] was “inactive” in each case. Besides, the activity (max response) in assay [2] was -3.9%.

With `CCC(C)C1NC(=O)C2CCCN2C(=O)C(CC(C)C)OC(=O)CCNC(=O)C(C)N(C)C(=O)C(C(C)C)N(C)C1=O` (stereo not drawn), the Potency in assay [4] was 5.44 µM (active).

As to `CC1(C)CC[C@]2(NC(=O)C(C)(F)F)CC[C@]3(C)[C@H](C(=O)C=C4[C@@]5(C)C=C(C#N)C(=O)C(C)(C)[C@@H]5CC[C@]43C)[C@@H]2C1`, the values for the Potency in assay [1], in assay [2] and in [3] were 3.32 µM (active), 4.47 µM (active) and 3.98 µM (active), respectively.

As to `CC(C)=CC1C(C(=O)OCc2cccc(Oc3ccccc3)c2)C1(C)C` (stereo not drawn), the Potency result in [1] and in assay [3] was “inactive” throughout. Besides, in [2], the activity (max response) was 3.55%.

Take `O=C1c2ccccc2C(=O)C1C(=O)C(c1ccccc1)c1ccccc1`: in [1], the Potency entry was “inactive”. The Potency in assay [3] was 23.1 µM (active).

Take `Cc1cccc(NC(=O)N[C@H]2CN(C)c3ccccc3C(c3ccccc3)=N2)c1`: the Potency in assay [4] is 16.4 µM (active).

As to `CC(C)(C)OC(=O)c1ncn2c1[C@@H]1CCCN1C(=O)c1c(Br)cccc1-2`, the Potency result in [1] and in assay [3] was “inactive” in each case. In addition, in assay [2], the activity (max response) is 2.94%.

Consider `C[C@]12CCC(=O)C=C1CC[C@@H]1[C@@H]2CC[C@]2(C)C(=O)CC[C@@H]12`, for which the Potency result in [1] and in assay [3] was “inactive” in each case. The activity (max response) in [2] was -7.18%.

For `CC(=O)O[C@H]1CC[C@H]2[C@@H]3CC[C@H]4CC(=O)C=C(C)[C@]4(C)[C@H]3CC[C@]12C`, in assay [4], the Potency is 11.6 µM (active).

As for `COc1cc(C[C@@H](C)N)c(OC)cc1Br`, the Potency entry in [1] and in [3] was “inactive” each time. For the same molecule, in [2], the activity (max response) is -7.05%.

In the case of `COC(=O)C1=COC(C)C2CN3CCC4(C(=O)Nc5ccccc54)C3CC12` (stereo not drawn), the Potency in [4] was 14.3 µM (active).

Regarding `C[C@H]1O[C@@H](O[C@H]2CC[C@]3(CO)C4CC[C@]5(C)[C@@H](C6=CC(=O)OC6)CC[C@]5(O)[C@@H]4CC[C@H]3C2)[C@H](O)[C@H](O)[C@@H]1O[C@@H]1O[C@H](CO)[C@@H](O)[C@H](O)[C@H]1O` (stereo partly drawn), in assay [4], the Potency is 0.544 µM (active).

`NC(=O)CS(=O)C(c1ccccc1)c1ccccc1` (stereo not drawn): the Potency result in [1] and in [3] was “inactive” each time. In addition, the activity (max response) in [2] was 12.6%.

Consider `O=C(O)CNC(=O)C1C(=O)N(C2CCCCC2)C(=O)N(C2CCCCC2)C1=O`, for which the Potency result in assay [1] and in assay [3] was “inactive” each time. Further, in assay [2], the activity (max response) is -10.4%.

In the case of `Cc1ccc(N=CN(C)C=Nc2ccc(C)cc2C)c(C)c1`, the Potency entry in assay [1] and in assay [3] was “inactive” throughout. The activity (max response) in assay [2] is 9.45%.

Turning to `C#CC1(O)CCC2C3CCC4=CC(=O)CCC4(C)C3CCC21C` (stereo not drawn), the Potency in assay [4] is 11.8 µM (active). The Potency entry in assay [5], in assay [6], in [7] and in assay [3] was “inactive” each time. Besides, the activity (max response) in [2] is 9.7%.

As to `CCC1(c2ccc(N)cc2)CCC(=O)NC1=O` (stereo not drawn), the Potency entry in [4], in [8], in assay [5], in assay [6], in assay [7] and in assay [9] was “inactive” throughout. Besides, the Potency entry in assay [10], in assay [11] and in [3] was “inactive” each time. Further, in [2], the activity (max response) is -1.13% and 5.11%.
